The panel holds about 79,000 compounds, 15% with a hit somewhere; the sample as a whole holds those more often. Rule as the data show it: active = growth inhibition above about 70%; inactive = the rest.
Tests used:
[1] = NCI Yeast Anticancer Drug Screen. Data for the rad50 strain (AID 155);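 also: 0% = growth of vehicle-only cultures of the same strain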; details: S. cerevisiae rad50 strain growth inhibition; at 50.0 µM; stronger effect = higher value
Summary of the method: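 Cells are treated with compound, grown, and their growth is then scored against vehicle-only cultures of the same repair-deficient yeast strain.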

[2] = NCI Yeast Anticancer Drug Screen. Data for the mec2-1 strain (AID 157); details: S. cerevisiae mec2-1 strain, at 50.0 µM, stronger effect = higher value
Summary of the method: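 Test agents were screened against the mec2-1 yeast strain, with defined DNA repair or cell cycle alteration. Growth was scored as inhibition against vehicle-only controls.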

[3] = NCI Yeast Anticancer Drug Screen. Data for the sgs1 mgt1 strain (AID 161);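 also: 0% = growth of cultures given vehicle only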; details: S. cerevisiae sgs1 mgt1 strain, at 50.0 µM, stronger effect = higher value
Summary of the method: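 Read-out: growth inhibition vs vehicle controls. Cells: mutant yeast strain deficient in DNA damage repair.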

[4] = NCI Yeast Anticancer Drug Screen. Data for the cln2 rad14 strain (AID 165);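 also: 0% = growth equal to vehicle treated cultures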; details: S. cerevisiae cln2 rad14 strain, at 50.0 µM, stronger effect = higher value
Summary of the method: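 Growth of compound-exposed yeast (cln2 rad14 genotype) measured and expressed as inhibition relative to vehicle.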

[5] = NCI Yeast Anticancer Drug Screen. Data for the bub3 strain (AID 167); details: S. cerevisiae bub3 mutant strain, at 50.0 µM, stronger effect = higher value
Summary of the method: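 Part of a panel of yeast mutants defective in DNA damage repair or cell cycle regulation. Each strain is grown with compound, and inhibition is calculated relative to solvent-treated cultures.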

[6] = NCI Yeast Anticancer Drug Screen. Data for the mlh1 rad18 strain (AID 175); details: S. cerevisiae mlh1 rad18 strain growth inhibition; at 50.0 µM; stronger effect = higher value
Summary of the method: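 In this whole-cell yeast screen, a strain with altered DNA damage repair is challenged with compound, and its growth is measured against matched vehicle-treated controls.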

Measured: growth inhibition

CC(C)(C)c1ccc(O)c(C(=O)O)c1
inactive: [1] 3.55% | [2] -0.95% | [3] -5.8% | [4] -4% | [5] -35.1% | [6] -23.2%

CCCC12C=C(OC)C(=O)C=C1OC(c1cc(OC)c(OC)c(OC)c1)C2C (stereo not drawn)
inactive: [1] -14.8% | [2] -23.4% | [3] -18.8% | [4] -4.45% | [5] -6.8% | [6] -13.4%

CC(=O)c1cccc(C(=O)O)c1
inactive: [1] -17.4% | [2] 1.95% | [3] -11.7% | [4] -29.7% | [5] -2.35% | [6] -4.3%

Cc1cc(C)[n+](C)c(/C=C/c2ccc([N+](=O)[O-])cc2)n1
inactive: [1] 14.2% | [2] 6.95% | [3] 15.6% | [4] 27.8% | [5] 22.4% | [6] 23.2%

CCCCCC(=O)N1CCOCC1
inactive: [1] 11.2% | [2] 10.8% | [3] 5.6% | [4] -6.35% | [5] -21.4% | [6] 9%

CCOC(=O)c1nnc(C)[nH]c1=O
inactive: [1] 13.4% | [2] -5.5% | [3] -14.5% | [4] -43.9% | [5] -2.8% | [6] 15%

CCOC(=O)C(C(=O)OCC)=C(N)C(Cl)(Cl)Cl
inactive: [1] 0.2% | [2] -1.6% | [3] -9.9% | [4] 14.8% | [5] 11.7% | [6] -1.9%

CC(=O)C(C(C)=O)C(c1ccccn1)C(C(C)=O)C(C)=O
inactive: [1] -6.7% | [2] -0.65% | [3] -4.05% | [4] -0.65% | [5] 6.8% | [6] -6.45%

O=c1[nH]c2cc(Cl)ccc2nc1/C(=N/Nc1ccccc1)C(O)c1ccco1 (stereo not drawn)
inactive: [1] 19.4% | [2] -15.7% | [3] -4.8% | [4] 5.85% | [5] 7.65% | [6] -54.4%

CS(=O)(=O)OC12CC3CC(CC(C3)C1)C2
inactive: [1] 7.3% | [2] -9.1% | [3] -11.8% | [4] -26.5% | [5] -0.75% | [6] 5.55%

CCOC(=O)NN(C(=O)OCC)c1c(C)[nH]c2ccccc12
inactive: [1] 20.3% | [2] 10.6% | [3] 19.4% | [4] -10.6% | [5] 4.65% | [6] 24.5%

CC1=C(CC2C(=O)N(c3ccccc3)S(=O)(=O)NC2C)C(=O)N(c2ccccc2)S(=O)(=O)N1C (stereo not drawn)
inactive: [1] 20.1% | [2] 4% | [3] -14% | [4] -17.1% | [5] -1.65% | [6] 8.5%

CCOC(=O)Nc1ccc(C2SCCN2C(=O)NC)cc1 (stereo not drawn)
inactive: [1] 8.35% | [2] -22.1% | [3] 18.4% | [4] 17.4% | [5] 5.85% | [6] 32.2%

COC(=O)c1ccccc1C1CN=NC12Cc1c(C)cccc1C2=O (stereo not drawn)
inactive: [1] -2.25% | [2] 6% | [3] -5% | [4] -7.1% | [5] 13.8% | [6] -13.7%

Nc1ccc(N=Nc2ccncc2)c2ccccc12
inactive: [1] 31.7% | [2] 22.5% | [3] 4.1% | [4] -15.1% | [5] 28% | [6] 19.7%

N#Cc1c(-c2ccc(Cl)cc2)c(C#N)c(=O)n(NS(=O)(=O)c2ccccc2)c1O
inactive: [1] 17.5% | [2] 46.9% | [3] 41.7% | [4] 48% | [5] 47% | [6] 50.2%

CCCCN(CCCC)CCCCCCCCCCCO
inactive: [1] 38.7% | [2] -8.35% | [3] 34.5% | [4] -22.9% | [5] 30.8% | [6] 27.6%

Nc1ccc2nc3n(c(=O)c2c1)CCCCC3
inactive: [1] -25.1% | [2] -11.4% | [3] 1.4% | [4] 23.2% | [5] 0.65% | [6] 10.8%

CC1(C)CC(C)(C)CC(O)(C2(O)CC(C)(C)CC(C)(C)C2)C1
inactive: [1] -0.95% | [2] 0.35% | [3] -2.7% | [4] -3% | [5] -5.4% | [6] 9.2%

O/N=C1\CC2(N3CCOCC3)CCC1(Cc1ccccc1)CC2
inactive: [1] 36% | [2] 52.6% | [3] 60.2% | [4] 55.6% | [5] 38.8% | [6] 49.4%

O=C(NC1CC1)C1CC1
inactive: [1] -20.2% | [2] -12.8% | [3] -1.45% | [4] -17.4% | [5] 1.7% | [6] -1.35%

C=CCSC(=S)NC
inactive: [1] -6.2% | [2] -7.5% | [3] -2.7% | [4] 10.2% | [5] -0.9% | [6] 8.4%

CC(=NCCN=C(C)c1ccc(Br)cc1)c1ccc(Br)cc1
inactive: [1] 16.9% | [2] -6.95% | [3] -21.8% | [4] -2% | [5] 2.4% | [6] 1.1%

Cc1nc(Nc2ccccc2)sc1C(=O)CC(=O)C(=O)NC12CC3CC(CC(C3)C1)C2
inactive: [1] 1.3% | [2] 8.95% | [3] 8.8% | [4] -13.1% | [5] 4.4% | [6] -0.7%

CCCCCCCCCCCCCCOc1ccc(Sc2ccc([N+](=O)[O-])cc2)cc1
inactive: [1] 40.8% | [2] -0.1% | [3] 46% | [4] -5% | [5] 5.8% | [6] 26.8%

O=C(O)CNS(=O)(=O)c1ccccc1
inactive: [1] -43.5% | [2] -7.7% | [3] -23.1% | [4] -24.6% | [5] -0.8% | [6] 6%

N/N=C1\CC(=O)NC(=O)N1
inactive: [1] -2.15% | [2] -11.1% | [3] 1.9% | [4] 1.8% | [5] 3.05% | [6] 0.05%

CCOc1ccc(NC(=O)Oc2ccc(-c3ccccc3)cc2)cc1
inactive: [1] 15.8% | [2] 33.5% | [3] 24.4% | [4] -12% | [5] 56.7% | [6] 48.1%

CC(=O)OC1C(C)OC(n2cnc3c(=O)[nH]cnc32)C(OC(C)=O)C1OC(C)=O (stereo not drawn)
inactive: [1] 37.1% | [2] 9.25% | [3] 16.4% | [4] -7.3% | [5] 6.25% | [6] 27.8%

COc1ccc(/C=c2/s/c(=C(\C#N)c3nc4ccccc4[nH]3)n(-c3ccccc3)c2=O)cc1
inactive: [1] 4% | [2] -15.2% | [3] -6.4% | [4] 13.9% | [5] -17.6% | [6] 13.2%

Br
inactive: [1] -11.7% | [2] -33.1% | [3] -54.9% | [4] -20% | [5] -30.6% | [6] -44.1%

COc1ccc2c(=O)c(Cc3c[nH]c4ccccc34)coc2c1
inactive: [1] 27.6% | [2] 12% | [3] 29% | [4] -35.6% | [5] 9.85% | [6] 19.2%

CC(=O)CC(=NCC(O)CN=C(CC(C)=O)c1ccccc1)c1ccccc1.[Cu] (stereo not drawn)
inactive: [1] 10.4% | [2] 8.55% | [3] 5.9% | [4] -18.7% | [5] -11.3% | [6] 25.4%

CCOC(=O)C(C(C)=O)C(c1ccc(OCc2ccccc2)c(C)c1)C(C(C)=O)C(=O)OCC (stereo not drawn)
inactive: [1] 14.7% | [2] 3.9% | [3] 25.9% | [4] 27.1% | [5] 8.55% | [6] 19.9%

CN(C)c1ccc(/C=N/N(Cc2ccccc2)c2ccccc2)cc1
inactive: [1] -14.4% | [2] -29.1% | [3] 3.2% | [4] -11.6% | [5] 11.3% | [6] 10.2%

Cc1c2c(cc3c1[nH]c1ccccc13)C(c1ccc(F)cc1)=NCC2
inactive: [1] -1.8% | [2] 5.55% | [3] 1.85% | [4] -51% | [5] -0.6% | [6] -2.45%

CCOC(=O)c1c(OC)ccc2ccccc12
inactive: [1] 13.3% | [2] 10.7% | [3] 4% | [4] -29.9% | [5] 21.6% | [6] 0.35%

C=CC1C(=O)N(C)[C@H](C(C)(C)C)N1C(=O)c1ccccc1 (stereo partly drawn)
inactive: [1] 1.5% | [2] 11.9% | [3] 9.1% | [4] -18.9% | [5] 2% | [6] 10%
